SMILES strings stand for the structures. Unmarked numbers belong to inactive results. Inconclusive results are not listed. Calls of active or inactive are those of the source. Unless noted, the call rests on the fitted dose curve.

From PubChem BioAssay (Tox21) come the findings set out here.

A short description of test [1]: qHTS assay to identify small molecule agonists of the sonic hedgehog signaling (Shh) pathway (AID 1259368).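 Further: NIH/3T3-derived 3T3Gli1-Luc cells carrying a stable Gli1-driven firefly luciferase reporter; series mostly up to about 92 µM; nearly all actives have a fitted effect of over 15% in size.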 In outline:
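Luminescence was read after 30 min at room temperature with luciferase reagent. Before that, 3T3Gli1-Luc cells (NIH/3T3 clone, stable Gli1-Luc reporter; 2,000/well) were exposed to compounds for 24 hr at 37C, 5% CO2, compounds being added 4 hr post-plating.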
Background: Quantitative high-throughput screening tests each substance at several concentrations.

The target in test [2] is Estrogen receptor beta (Homo sapiens) (UniProt Q92731). Nature of the test: qHTS assay to identify small molecule agonists of the estrogen receptor beta (ER-beta) signaling pathway (AID 1259377; active means well fitted activation curve with a large enough effect in the signal ratio in the repeat runs, not every such curve was filed as active; the % refers to the signal ratio). In outline: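 Reporter cells (HEK293T, ER-beta-UAS-bla) receive compounds or DMSO after a 6 hr pre-incubation. They then incubate 16 hr at 37C/5% CO2, and fluorescence from LiveBLAzer B/G substrate is measured after 2 hours at room temperature.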
Estrogen receptor beta (Homo sapiens), sequence (Q92731 whole entry, looked up): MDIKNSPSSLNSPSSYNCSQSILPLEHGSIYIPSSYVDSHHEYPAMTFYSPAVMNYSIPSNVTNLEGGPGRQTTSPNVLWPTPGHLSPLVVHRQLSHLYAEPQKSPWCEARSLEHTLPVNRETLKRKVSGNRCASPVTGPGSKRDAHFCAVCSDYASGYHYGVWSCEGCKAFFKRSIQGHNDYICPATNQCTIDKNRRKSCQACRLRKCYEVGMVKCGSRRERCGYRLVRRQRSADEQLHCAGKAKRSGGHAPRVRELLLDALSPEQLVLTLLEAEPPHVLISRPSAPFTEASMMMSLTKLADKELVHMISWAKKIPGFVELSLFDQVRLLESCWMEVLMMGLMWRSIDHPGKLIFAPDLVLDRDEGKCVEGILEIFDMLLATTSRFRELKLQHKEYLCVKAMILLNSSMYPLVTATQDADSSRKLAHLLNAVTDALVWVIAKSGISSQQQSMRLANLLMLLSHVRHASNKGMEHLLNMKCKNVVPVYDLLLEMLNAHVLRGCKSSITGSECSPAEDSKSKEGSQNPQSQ

The target is the same in test [3]. The test can be described thus: qHTS assay to identify small molecule antagonists of the estrogen receptor beta (ER-beta) signaling pathway (AID 1259378; active means well fitted inhibition curve with a large enough effect in the signal ratio in the repeat runs, not every such curve was filed as active; the % refers to the signal ratio; further: potency means the concentration at half of the fitted maximal effect). In outline:
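Antagonist mode: compounds added to beta-lactamase reporter HEK293T ER-beta-UAS cells stimulated with E2 (1nM final), 16 hr at 37C. LiveBLAzer B/G FRET substrate, 2 hours room temperature, fluorescence read-out.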

A short description of test [4]: qHTS assay to identify small molecule agonists of the androgen receptor (AR) signaling pathway in the presence of an antagonist - cell viability counter screen (AID 1259379; active means well fitted curve in the direction sought with a large enough effect in the repeat runs; an effect the other way counts as inactive or inconclusive;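 further: MDA-kb2 human breast cancer cells carrying an MMTV luciferase reporter; series mostly up to about 92 µM; nearly all actives have a fitted effect of over 25% in size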). In outline:
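Cytotoxicity counter-screen run in the same wells as the nilutamide-challenged (3.0 µM final) AR agonist assay in MDA-kb2 cells. Compounds tested at 15 concentrations for 16 h, 37 °C without CO2; CellTiter-Fluor fluorescence read.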

Test [5] can be described thus: qHTS assay to identify small molecule agonists of the estrogen receptor beta (ER-beta) signaling pathway - cell viability counter screen (AID 1259380; active means well fitted curve in the direction sought with a large enough effect in the repeat runs; an effect the other way counts as inactive or inconclusive; further: nearly all actives have a fitted effect of over 30% in size). In a few lines: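 Cell viability counter screen: CellTiter-Glo luminescence (30 min, room temperature) measured in the same wells as the beta-lactamase readout, after 16 hr compound exposure at 37C of ER-beta-bla HEK293T cells in 2% charcoal-stripped FBS medium.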

Test [6] can be described thus: qHTS assay to identify small molecule antagonists of the estrogen receptor beta (ER-beta) signaling pathway - cell viability counter screen (AID 1259382; active means well fitted curve in the direction sought with a large enough effect in the repeat runs; an effect the other way counts as inactive or inconclusive;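 further: HEK293T cells carrying ER-beta-UAS-bla reporter stimulated with estradiol; series mostly up to about 92 µM; nearly all actives have a fitted effect of over 55% in size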). In a few lines: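 Cytotoxicity was measured in the same wells by CellTiter-Glo luminescence after 30 min at room temperature. Cells were ER-beta-bla HEK293T in charcoal-stripped serum, given compound together with 1 nM E2 and incubated 16 h at 37C.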

Test [7] concerns the target Estrogen receptor (Homo sapiens) (UniProt P03372). The test can be described thus: qHTS assay to identify small molecule agonists of the estrogen receptor alpha (ER-alpha) signaling pathway in the presence of an antagonist (AID 1259383). Further: top concentration of the series differs between compounds; nearly all actives have a fitted effect of over 15% in size. In a few lines: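 Agonist-mode confirmation run in the presence of 10.0nM (final) ICI-182,780 antagonist. The reporter was ERE-driven luciferase in VM7Luc4E2 cells, grown in charcoal-stripped serum. Cells were exposed to 15-concentration compound series for 22hr, then ONE-Glo luminescence was read.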

Test [8] can be described thus: qHTS assay to identify small molecule agonists of the estrogen receptor alpha (ER-alpha) signaling pathway in the presence of an antagonist - cell viability counter screen (AID 1259386; active means well fitted curve in the direction sought with a large enough effect in the repeat runs; an effect the other way counts as inactive or inconclusive; further: series mostly up to about 92 µM; nearly all actives have a fitted effect of over 30% in size). In outline: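 Compounds tested at 15 concentrations for 22 h at 37C alongside 10.0nM (final) ICI-182,780 antagonist, in VM7Luc4E2 cells grown in phenol red-free, charcoal-stripped medium. Viability read by CellTiter-Fluor fluorescence after 1 h reagent incubation.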

In test [9] the target is Progesterone receptor (Homo sapiens) (UniProt P06401). The test can be described thus: qHTS assay to identify small molecule agonists of the progesterone receptor (PR) signaling pathway (AID 1346784). Further: nearly all actives have a fitted effect of over 30% in size. In outline: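 Reporter assay, GripTite PR-UAS-bla HEK 293T cells: 16 hr exposure to DMSO-dissolved compounds at 37C, 5% CO2, in steroid-depleted (2% charcoal-stripped FBS) medium; beta-lactamase measured by FRET fluorescence.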
Progesterone receptor (Homo sapiens), sequence (P06401 whole entry, looked up): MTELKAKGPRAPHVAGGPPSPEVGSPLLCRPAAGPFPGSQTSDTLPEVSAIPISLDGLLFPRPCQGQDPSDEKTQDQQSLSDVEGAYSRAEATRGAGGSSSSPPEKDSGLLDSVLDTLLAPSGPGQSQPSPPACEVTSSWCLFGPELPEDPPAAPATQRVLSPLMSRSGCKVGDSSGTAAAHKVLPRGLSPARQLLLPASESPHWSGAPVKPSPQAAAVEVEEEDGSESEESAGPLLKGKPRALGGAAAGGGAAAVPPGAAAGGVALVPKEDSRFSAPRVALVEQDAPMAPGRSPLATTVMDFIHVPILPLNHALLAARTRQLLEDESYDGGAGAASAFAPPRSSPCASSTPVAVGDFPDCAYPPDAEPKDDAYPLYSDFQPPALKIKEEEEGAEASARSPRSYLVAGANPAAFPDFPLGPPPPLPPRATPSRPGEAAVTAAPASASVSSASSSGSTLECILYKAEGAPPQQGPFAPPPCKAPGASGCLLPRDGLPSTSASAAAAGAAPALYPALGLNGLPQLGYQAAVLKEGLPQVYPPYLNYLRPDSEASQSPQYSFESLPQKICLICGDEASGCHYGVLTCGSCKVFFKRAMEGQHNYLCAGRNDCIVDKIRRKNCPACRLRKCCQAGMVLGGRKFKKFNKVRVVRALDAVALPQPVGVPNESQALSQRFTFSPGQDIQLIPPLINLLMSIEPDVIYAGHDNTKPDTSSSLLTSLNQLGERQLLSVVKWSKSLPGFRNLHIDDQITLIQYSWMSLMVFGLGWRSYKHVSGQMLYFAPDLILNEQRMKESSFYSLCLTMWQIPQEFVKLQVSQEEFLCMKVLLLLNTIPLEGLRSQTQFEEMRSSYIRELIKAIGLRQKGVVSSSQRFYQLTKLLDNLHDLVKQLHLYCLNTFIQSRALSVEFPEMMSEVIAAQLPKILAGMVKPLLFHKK

Test [10] has the same target. The test can be described thus: qHTS assay to identify small molecule antagonists of the progesterone receptor (PR) signaling pathway (AID 1346795; active means well fitted inhibition curve with a large enough effect in the signal ratio in the repeat runs, not every such curve was filed as active; the % refers to the signal ratio). In outline:
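Stimulus R5020 at 1 nM final; cells HEK293T PR-UAS-bla; medium with 2% charcoal-stripped FBS; compound exposure 16 hr at 37C, 5% CO2; detection by FRET beta-lactamase substrate, 2 hr, room temperature.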

Test [11] is described as follows: qHTS assay to identify small molecule antagonists of the progesterone receptor (PR) signaling pathway - cell viability counter screen (AID 1346798; active means well fitted curve in the direction sought with a large enough effect in the repeat runs; an effect the other way counts as inactive or inconclusive; further: series mostly up to about 92 µM; nearly all actives have a fitted effect of over 50% in size). In a few lines:
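In the same plates used for the beta-lactamase readout, cell viability of compound- and R5020-treated PR-UAS-bla HEK293T cells (16 hr, 37C) was assessed by CellTiter-Glo luminescence.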

A short description of test [12]: qHTS assay to identify small molecule agonists of the progesterone receptor (PR) signaling pathway - cell viability counter screen (AID 1346799). Further: nearly all actives have a fitted effect of over 45% in size. In outline: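 Multiplexed viability read: CellTiter-Glo luminescence, 30 min RT, following LiveBLAzer FRET measurement on PR-UAS-bla HEK293T cells exposed to compounds 16 hr.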
Test [13] in a line: qHTS assay to identify small molecule antagonists of the TGF-beta/Smad signaling pathway - cell viability counter screen (AID 1346824; active means well fitted curve in the direction sought with a large enough effect in the repeat runs; an effect the other way counts as inactive or inconclusive; further: nearly all actives have a fitted effect of over 50% in size). In a few lines: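 Cytotoxicity counter-screen run in the same wells as the beta-lactamase Smad reporter read: CellTiter-Glo luminescence after 30 min at room temperature. HEK 293T SBE-bla cells had 5 hr compound exposure at 37 C with TGF-beta1 (0.25 ng/mL stock).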

Test [14] can be described thus: qHTS assay to identify small molecule agonists of the TGF-beta/Smad signaling pathway - cell viability counter screen (AID 1346829; active means well fitted curve in the direction sought with a large enough effect in the repeat runs; an effect the other way counts as inactive or inconclusive; further: top concentration of the series differs between compounds; nearly all actives have a fitted effect of over 45% in size). In a few lines: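 HEK 293T SBE-bla line, 5 hr compound exposure at 37 C, multiplexed CellTiter-Glo viability read by luminescence.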
A short description of test [15]: qHTS assay to identify small molecule agonists of the TGF-beta/Smad signaling pathway (AID 1346859; active means well fitted activation curve with a large enough effect in the signal ratio in the repeat runs, not every such curve was filed as active; the % refers to the signal ratio; further: series mostly up to about 77 µM). In outline: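 Screening used HEK 293T SBE-bla cells at 4,000/well. Test agents: 5 hr, 37 C. Detection: FRET substrate, 2 hr RT, then excitation 405 nm with emissions at 460 and 530 nm.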
Test [16] addresses Thyrotropin-releasing hormone receptor (Homo sapiens) (UniProt P34981). Nature of the test: qHTS assay to identify small molecule antagonists of the thyrotropin-releasing hormone receptor (TRHR) signaling pathway (AID 1346877; active means well fitted inhibition curve with a large enough effect in the repeat runs, not every such curve was filed as active; further: series mostly up to about 51 µM). In outline:
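Antagonist mode: after a 5 min room-temperature compound exposure, cells were stimulated with 1 nM (final) TRH. Dye-loaded TRHR-HEK293 cells were used, and calcium-dependent fluorescence was followed for 3 min, with 15-point titrations run in triplicate.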

Test [17] in a line: qHTS assay to identify small molecule antagonists of the sonic hedgehog signaling (Shh) pathway (AID 1259369). Further: nearly all actives have a fitted effect of over 45% in size. Further: potency means the concentration at half of the fitted maximal effect. In outline: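 Antagonist mode: compound added to 3T3 Gli1-Luc cells followed by conditioned-medium stimulation, 24 h at 37 C, 5% CO2. Inhibition taken as loss of Gli1-driven luciferase luminescence.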
Test [18] addresses Androgen receptor (Homo sapiens) (UniProt P10275). The test can be described thus: qHTS assay to identify small molecule agonists of the androgen receptor (AR) signaling pathway in the presence of an antagonist (AID 1259381). Further: nearly all actives have a fitted effect of over 15% in size. In outline: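 Agonist-mode confirmation run against 3.0 uM final nilutamide: compounds titrated at 15 concentrations onto MDA-kb2 MMTV-luciferase reporter cells. Luminescence measured with ONE-Glo following 16 hr incubation, 37C, 0% CO2.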

Test [19] in a line: qHTS assay to identify small molecule agonists or antagonists of the thyroid stimulating hormone receptor (TSHR) signaling pathway - wild type cell line counter screen (AID 1259384). In outline: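 Counter screen in untransfected Hek293: compounds (15-point titration, triplicate) plus phosphodiesterase inhibitor Ro20-1724 added after 18 h plating; 30 min RT. Intracellular cAMP via competitive d2/cryptate immunoassay, 1 h incubation.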

Test [20] addresses Thyrotropin receptor (Homo sapiens) (UniProt P16473). Nature of the test: qHTS assay to identify small molecule antagonists of the thyroid stimulating hormone receptor (TSHR) signaling pathway (AID 1259385). Further: nearly all actives have a fitted effect of over 20% in size. In a few lines:
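Antagonist mode: compound-treated TSHR-expressing HEK293 cells were stimulated with 1.5 ng/mL TSH (final) in presence of Ro20-1724 for 30 min at RT. HTRF cAMP detection after 1 h; each compound tested at 15 concentrations, triplicate.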

Androgen receptor (Homo sapiens), sequence (P10275 whole entry, looked up): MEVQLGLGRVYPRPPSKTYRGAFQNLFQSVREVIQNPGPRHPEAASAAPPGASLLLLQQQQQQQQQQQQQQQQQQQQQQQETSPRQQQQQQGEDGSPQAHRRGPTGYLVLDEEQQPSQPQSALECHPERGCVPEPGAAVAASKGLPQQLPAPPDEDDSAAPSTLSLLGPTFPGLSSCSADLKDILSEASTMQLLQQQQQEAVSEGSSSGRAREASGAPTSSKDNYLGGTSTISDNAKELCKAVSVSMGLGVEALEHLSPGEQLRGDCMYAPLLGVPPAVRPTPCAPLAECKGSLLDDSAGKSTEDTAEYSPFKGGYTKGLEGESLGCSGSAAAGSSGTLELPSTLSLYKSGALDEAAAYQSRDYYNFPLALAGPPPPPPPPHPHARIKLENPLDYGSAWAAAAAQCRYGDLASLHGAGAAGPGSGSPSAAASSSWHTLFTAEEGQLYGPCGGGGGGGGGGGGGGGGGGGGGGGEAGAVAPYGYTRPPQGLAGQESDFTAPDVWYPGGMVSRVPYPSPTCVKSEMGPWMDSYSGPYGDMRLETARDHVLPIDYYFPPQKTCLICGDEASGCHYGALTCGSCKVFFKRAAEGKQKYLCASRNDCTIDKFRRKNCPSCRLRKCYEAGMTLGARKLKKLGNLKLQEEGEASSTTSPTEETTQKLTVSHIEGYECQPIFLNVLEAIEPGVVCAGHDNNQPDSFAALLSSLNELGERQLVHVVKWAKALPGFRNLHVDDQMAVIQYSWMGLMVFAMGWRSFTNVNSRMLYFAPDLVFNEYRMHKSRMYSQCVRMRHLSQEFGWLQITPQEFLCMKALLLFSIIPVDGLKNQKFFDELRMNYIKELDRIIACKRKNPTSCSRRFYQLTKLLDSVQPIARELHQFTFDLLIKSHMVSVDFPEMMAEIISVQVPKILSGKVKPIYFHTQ
Thyrotropin receptor (Homo sapiens), sequence (P16473 whole entry, looked up): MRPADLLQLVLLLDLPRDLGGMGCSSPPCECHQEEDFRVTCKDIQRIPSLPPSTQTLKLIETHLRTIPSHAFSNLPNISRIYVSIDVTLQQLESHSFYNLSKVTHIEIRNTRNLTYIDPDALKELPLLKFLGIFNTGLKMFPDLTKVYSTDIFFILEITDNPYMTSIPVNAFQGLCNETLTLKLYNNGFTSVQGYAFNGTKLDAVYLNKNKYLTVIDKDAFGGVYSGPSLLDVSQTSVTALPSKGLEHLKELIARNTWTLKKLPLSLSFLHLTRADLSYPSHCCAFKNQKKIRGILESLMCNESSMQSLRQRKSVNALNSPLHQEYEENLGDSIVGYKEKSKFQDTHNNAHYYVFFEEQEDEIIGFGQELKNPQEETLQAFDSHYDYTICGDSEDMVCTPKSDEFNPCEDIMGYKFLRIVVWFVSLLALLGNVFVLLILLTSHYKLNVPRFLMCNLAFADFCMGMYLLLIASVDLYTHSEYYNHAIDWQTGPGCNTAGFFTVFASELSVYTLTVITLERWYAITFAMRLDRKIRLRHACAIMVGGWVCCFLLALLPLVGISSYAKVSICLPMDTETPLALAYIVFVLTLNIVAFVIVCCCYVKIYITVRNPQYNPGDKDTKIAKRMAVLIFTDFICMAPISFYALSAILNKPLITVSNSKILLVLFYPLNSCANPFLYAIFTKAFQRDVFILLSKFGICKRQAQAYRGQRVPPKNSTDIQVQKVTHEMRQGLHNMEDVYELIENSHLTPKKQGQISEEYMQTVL
Estrogen receptor (Homo sapiens), sequence (P03372 whole entry, looked up): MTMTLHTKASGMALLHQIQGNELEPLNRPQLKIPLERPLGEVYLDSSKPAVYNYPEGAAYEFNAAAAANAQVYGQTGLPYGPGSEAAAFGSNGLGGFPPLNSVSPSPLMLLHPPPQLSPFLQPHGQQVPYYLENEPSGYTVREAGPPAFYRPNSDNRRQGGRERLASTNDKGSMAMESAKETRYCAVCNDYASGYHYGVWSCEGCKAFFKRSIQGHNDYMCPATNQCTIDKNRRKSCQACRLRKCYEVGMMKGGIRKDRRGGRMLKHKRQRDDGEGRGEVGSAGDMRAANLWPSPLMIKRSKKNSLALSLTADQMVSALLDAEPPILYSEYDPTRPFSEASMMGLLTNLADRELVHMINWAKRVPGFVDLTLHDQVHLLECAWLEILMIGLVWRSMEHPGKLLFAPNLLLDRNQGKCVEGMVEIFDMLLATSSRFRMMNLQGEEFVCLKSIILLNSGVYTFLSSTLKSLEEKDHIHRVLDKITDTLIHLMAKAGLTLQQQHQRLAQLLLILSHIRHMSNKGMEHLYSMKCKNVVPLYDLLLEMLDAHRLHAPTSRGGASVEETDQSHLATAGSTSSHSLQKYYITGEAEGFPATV
Thyrotropin-releasing hormone receptor (Homo sapiens), sequence (P34981 whole entry, looked up): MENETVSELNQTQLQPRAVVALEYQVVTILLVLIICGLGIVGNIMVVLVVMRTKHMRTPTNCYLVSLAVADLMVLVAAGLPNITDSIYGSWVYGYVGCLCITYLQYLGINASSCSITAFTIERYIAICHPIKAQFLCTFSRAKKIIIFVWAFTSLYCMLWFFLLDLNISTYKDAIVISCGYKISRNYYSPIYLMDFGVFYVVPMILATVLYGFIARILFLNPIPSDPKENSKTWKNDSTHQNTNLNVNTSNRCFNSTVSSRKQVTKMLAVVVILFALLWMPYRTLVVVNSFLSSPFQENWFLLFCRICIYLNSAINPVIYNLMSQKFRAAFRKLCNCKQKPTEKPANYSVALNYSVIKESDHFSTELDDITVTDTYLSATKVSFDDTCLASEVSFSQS

`O=C(O)c1ccc2cc(O)ccc2c1`: the Potency entry in test [1], in [2], in test [3], in test [4], in [5] and in test [6] was “inactive” throughout. The Potency result in [7], in test [8], in test [9], in test [10], in test [11] and in test [12] was “inactive” throughout. Also, the compound was classed as inactive in test [13], in [14], in [15] and in test [16].

On to `CCCCCCCCOCCCN`, for which the Potency entry in [1], in [4], in test [18], in test [7], in test [20] and in test [9] was “inactive” each time. For the same compound, the Potency entry in [10] and in test [11] was “inactive” in each case. Further, the Potency in test [17] is 30.6 µM (active). For the same compound, the compound was classed as inactive in [19], in [13], in test [14], in test [15] and in test [16].

Regarding `CCC[Si](OC)(OC)OC`, the Potency result in test [1], in test [2], in test [3], in [4], in [5] and in test [18] was “inactive” each time. Also, the Potency entry in [6], in [7], in test [20], in test [8], in test [9] and in test [10] was “inactive” throughout. Moreover, the Potency entry in [11] and in test [12] was “inactive” each time. The result in [19], in test [13], in [15] and in test [16] was inactive.

Turning to `CNc1ccccc1`, the Potency result in test [1], in test [17], in test [4], in [6], in test [7] and in [8] was “inactive” throughout. Also, the Potency entry in [9], in test [10], in [11] and in test [12] was “inactive” throughout. Moreover, the compound was called inactive in test [13], in [14] and in test [15].

With `CC(C)CCCCCOC(=O)CS`, the Potency entry in [1], in test [17], in test [5], in [6], in test [7] and in test [20] was “inactive” in each case. Moreover, the Potency entry in test [8], in test [9], in test [11] and in [12] was “inactive” each time. The call in [19], in test [13], in test [14], in test [15] and in test [16] was inactive.

In the case of `O=C(Nc1ccccc1)c1cc([N+](=O)[O-])ccc1Cl`, the Potency entry in [1], in test [2], in test [4], in test [18], in test [6] and in test [7] was “inactive” in each case. In addition, the Potency result in test [20], in test [8], in test [9], in test [11] and in test [12] was “inactive” throughout. Further, the Potency in [3] is 48.6 µM (active). The call in test [19], in test [13], in test [14] and in [16] was inactive.

As for `O=C(O)c1cc(C(=O)O)cc([N+](=O)[O-])c1`, the Potency result in test [1], in test [17], in test [4], in [6], in [20] and in test [8] was “inactive” in each case. Further, the Potency entry in test [9], in [10], in test [11] and in test [12] was “inactive” throughout. The result in test [19], in [13], in test [14], in test [15] and in [16] was inactive.

`CCc1c(C)[nH]c2c1C(=O)C(CN1CCOCC1)CC2` (stereo unspecified): the Potency entry in test [1], in test [17], in [5], in test [6], in [20] and in test [8] was “inactive” each time. The Potency entry in [9], in [10] and in test [11] was “inactive” throughout. In addition, the call in test [19], in test [13], in test [14], in test [15] and in test [16] was inactive.
